The list is not random: actives were taken first. Their share in the collection is about 1.5%.
Myeloid diff 2: myeloid differentiation induction. ER-HoxA9 myeloid progenitors, lysozyme-GFP differentiation, flow cytometry. calls only at 10 µM. hit rate 1% among 360,000;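 active = normalized GFP-positive differentiation at or above the plate's own cutoff, the solvent-only control mean plus 3 SD; inconclusive = no clear call, values can overlap the other calls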;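 note: cells exposed to compound for four days before flow analysis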
TLR9-MyD88 block: inhibitors of human TLR9-MyD88 binding; Q9NR96+Q99836; CHO BLA complementation TLR9-MyD88, CCF4 FRET ratio; inhibition, % at 4.98 µM; hit rate 0.21% among 340,000;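 active = inhibition above the mean over all tested compounds plus 3 SD, cut at about 21% in these data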;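 note: 0% = DMSO only wells and 100% = clavulanate BLA inhibitor control wells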
TLR4 MyD88 comp: blocks binding of human TLR4 to MyD88 | hit rate 0.18% among 200,000 | inhibition, % at 8.4 µM | AID 861 | HeLa CL3-4 TLR4/MyD88 BLA complementation, FRET ratio | O00206+Q99836; in the data active = inhibition above about 25%;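 note: 0% = vehicle and 100% = reference inhibitor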
NOD2 RIPK2 PPI: blocks binding of human NOD2 to RIPK2. CHO BLA complementation NOD2-RIPK2, CCF4 ratio. O43353. hit rate 0.38% among 360,000. inhibition, % at 4.98 µM. AID 624267; in the data active = inhibition above about 21%;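 note: 0% = vehicle only and 100% = reference blocker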
Target sequence (O43353 whole entry, looked up): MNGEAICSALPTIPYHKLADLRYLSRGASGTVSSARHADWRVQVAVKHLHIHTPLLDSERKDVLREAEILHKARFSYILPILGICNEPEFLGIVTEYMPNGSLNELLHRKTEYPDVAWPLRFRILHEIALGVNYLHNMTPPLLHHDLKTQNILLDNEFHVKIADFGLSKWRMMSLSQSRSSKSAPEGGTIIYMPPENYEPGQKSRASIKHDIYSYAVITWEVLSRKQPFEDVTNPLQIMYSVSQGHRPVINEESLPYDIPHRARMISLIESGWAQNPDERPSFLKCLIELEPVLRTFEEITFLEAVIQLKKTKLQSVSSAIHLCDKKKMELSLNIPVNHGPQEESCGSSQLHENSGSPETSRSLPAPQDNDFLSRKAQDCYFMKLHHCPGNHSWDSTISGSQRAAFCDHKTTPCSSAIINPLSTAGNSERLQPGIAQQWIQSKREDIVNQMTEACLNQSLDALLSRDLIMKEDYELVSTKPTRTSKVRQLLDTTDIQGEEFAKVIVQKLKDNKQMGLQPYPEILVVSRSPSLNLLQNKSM
* hit, by the source's call; i = inactive; ? = inconclusive; / = not tested or not shown; + = active, no number; ! = a repeat was not active.

SMILES	Myeloid diff 2	TLR9-MyD88 block	TLR4 MyD88 comp	NOD2 RIPK2 PPI
S=c1nc(COc2ccccc2)[nH]c2ccccc12	+	1.4	/	-4.7
CC1CCN(C(=O)CCNS(=O)(=O)c2ccc3c(c2)oc(=O)n3C)CC1	i	3.0	/	-1.9
O=C(NCC1CCOCC1)C1Cc2c(-c3ccccc3Oc3ccccc3)ccnc2O1 (stereo not given)	i	/	/	-1.2
O=c1[nH]c(SCCc2ccccc2)nc2c1CCC2	i	/	/	-13.0
OCC[C@@H]1C[C@@H](O)[C@H](O)[C@]2(OCCCc3ccccc32)O1	i	3.9	/	-0.5
Cc1ccccc1-c1nc(-c2ccc(NC(=O)c3ccc4c(c3)OCO4)cc2)no1	+	-3.2	2.1	2.2
COc1ccc(OC)c(C2=NOC(C(=O)Nc3cccc(C(C)=O)c3)C2)c1 (stereo not given)	+	2.8	-16.3	-5.0
Cc1cc(C(F)(F)F)c(C#N)c(SCC(=O)Nc2nc3ccccc3s2)n1	+	9.1	8.7	2.6
COC(=O)c1c(N)n(-c2ccc(NC(C)=O)cc2)c2nc3ccccc3nc12	+	-2.0	-19.4	1.7
O=C(COC(=O)c1ccc(F)cc1F)Nc1ccc2c(c1)OCO2	i	5.8	/	-8.3
C#CCOCCOCCOCCNc1nc(N2CCN(C(=O)CCCCCCCCCCNC(=O)[C@H](CCCCN)n3cc(C)nn3)CC2)nc(N2CCN(C(=O)CCCCCCCCCCNC(=O)[C@@H]([C@H](C)CC)n3cc(CCCCCN)nn3)CC2)n1	i	22.9*	/	50.4*
CCN(CC)C(=O)Cn1c(=O)c2ccccc2n2c(=S)sc(-c3cccc(C)c3)c12	+	10.2	-10.7	-7.4
CCCCCCCCN1C(=O)[C@H](CC(=O)N2CCN(C(=O)C3CC3)CC2)C[C@@]2(C(=O)OC)CC(C)(C)CC=C12	i	/	/	-3.8
O=Cc1cc2ccccc2nc1SCCCF	+	11.2	-4.5	10.2
CC(C)(C)OC(=O)N1CCN(Cc2ccc(F)c(B(O)O)c2)CC1	+	2.5	/	-21.8
Cc1cc2c(SCc3ccccc3Cl)nc(N)nc2nc1C	+	-5.7	/	3.4
CCCCNC(=O)c1[nH]c(C2CCNCC2)nc1-c1cccc(C(F)(F)F)c1	i	/	/	-13.8
CCCCOCCCNC(=O)C[C@@H]1C[C@@]2(C(=O)OCC)CCC=C2N(Cc2cccc3ccccc23)C1=O	i	/	/	4.9
Nc1cc(N)nc(SCc2ccccc2Cl)n1	i	5.4	/	10.8
S=c1[nH]nc(C2CCCCC2)n1/N=C/C=C/c1ccccc1	i	-8.1	11.1	3.4
CCCCn1nnnc1C(c1ccccc1OC(F)(F)F)N1CCN(C/C=C/c2ccccc2)CC1 (stereo not given)	i	/	/	-3.6
O=[N+]([O-])c1ccc(NN=C(Oc2ccccc2)c2ccc([N+](=O)[O-])cc2)cc1	+	3.2	/	2.0
COc1ccc(OC)c(NC(=O)CSc2ncnc3c2cnn3-c2ccccc2Cl)c1	+	4.1	1.5	-3.1
COCCCNC(=O)CC1C[C@H](C(=O)N2CCCCC2)[C@@]2(C)c3[nH]c4ccc(OC)cc4c3CCN2C1=O (stereo not given in full)	i	-3.0	/	-14.2
O=C1c2cccc3cc([N+](=O)[O-])cc(c23)C(=O)N1CCN1CCCC1	?	1.9	/	-3.8
SMILES	Myeloid diff 2	TLR9-MyD88 block	TLR4 MyD88 comp	NOD2 RIPK2 PPI
CCc1nc2ccc(C(=O)Nc3cc(-c4ccccc4)ccc3OC)cn2c1N(CCN(C)C)CC1CC1	?	/	/	-3.1
Cc1cccc(CN(C)C[C@H]2OCc3cnnn3CCCC(=O)N([C@@H](C)CO)C[C@@H]2C)c1	i	5.9	/	-4.5
O=C1NC(c2ccccc2)=C(c2nc3ccccc3s2)C(c2ccc(O)cc2)N1 (stereo not given)	+	-9.6	-1.6	-5.9
Cc1ccc(C(=O)CSc2nc3cccnc3n2C)cc1	+	-7.9	-11.3	-14.5
CC(C)C[C@@H]1Cc2[nH]c(=S)[nH]c(=O)c2[C@H](CCc2ccccc2)O1	i	/	/	-6.8
CC1(C(=O)NCc2ccco2)Cc2c(-c3cccc(C(N)=O)c3)ccnc2O1 (stereo not given)	i	/	/	9.4
COc1ccc(CCN2C(=O)CC(NNc3ccc([N+](=O)[O-])cc3)C2=O)cc1OC (stereo not given)	+	4.2	2.2	-4.0
Cc1ccc(C)c(N2CCN(C(=O)c3ccc(CSc4nc5ccncc5[nH]4)cc3)CC2)c1	+	7.5	2.0	10.8
C#CCSc1nnc(-c2c[nH]c3ccccc23)n1C	+	3.0	-14.5	-13.3
CC(C)C[C@H]1CNC(=S)N1C[C@H]1CCCN1C[C@H](Cc1ccccc1)N1C[C@H](Cc2ccc(O)cc2)N(CC2CCCCC2)C1=S	+	/	/	6.3
CC(=O)N1CCC(C(=O)N2c3ccccc3N=C(c3ccc(C(F)(F)F)cc3)C2C(=O)NC2CCCC2)CC1 (stereo not given)	i	/	/	1.8
C[C@@]12CC[C@@H](C3=C(CCC3)C1)N2c1ccccc1	i	/	/	0.1
CCOc1ccc(NC(=S)N(CCc2c(C)[nH]c3ccc(C)cc23)Cc2ccncc2)cc1	+	3.2	5.3	-2.7
CN(C)NC(=O)C(NC(=O)c1ccccc1)C12CC3CC(CC(C3)C1)C2 (stereo not given)	+	-4.3	-0.4	-5.6
Cc1c(NC(=S)/C=C2\N(C)c3ccccc3C2(C)C)c(=O)n(-c2ccccc2)n1C	+	9.0	-4.1	-7.8
CCOC(=O)c1sc2cc([N+](=O)[O-])cc(SCC(C)C)c2c1N	+	-3.9	0.1	-6.1
CC1(C(=O)Nc2ccccc2Br)CCN1C(=O)Cc1ccccc1Cl (stereo not given)	i	/	/	-20.8
CCN1CCN(C(=O)c2cc(COc3ccc(F)c(F)c3)on2)[C@@H](C)C1=O	i	-10.1	/	3.4
CCN(CC)c1ccc(/C=C(\C#N)C(N)=S)cc1	+	-3.1	/	-11.0
Cc1ccc(NC(=O)c2ccc(Cl)c(N3C(=O)C=CC3=O)c2)cc1	i	17.9	19.5	50.6*
C/C(CC(=O)Nc1ccc2c(c1)OCCO2)=N\NC(=O)COc1cccc(C)c1	+	-0.5	/	1.6
CCOC(=O)/C(C#N)=C\C=C1C=CN(C)C=C1	+	-6.4	-15.3	-5.1
CCC(C)n1c(NC(=O)c2ccccc2)c(C#N)c2nc3ccccc3nc21 (stereo not given)	+	1.0	-34.5	-4.2
COC(=O)[C@@]12C[C@@H](CC(=O)NCc3ccccc3)C(=O)N(Cc3ccccc3)C1=CCC(C)(C)C2	i	/	/	11.7
CC[n+]1c(/C=C/N(C)c2ccccc2)n(-c2ccccc2)c2ccc(-c3nc4ccccc4s3)cc21	?	16.7	/	31.4*
SMILES	Myeloid diff 2	TLR9-MyD88 block	TLR4 MyD88 comp	NOD2 RIPK2 PPI
Nc1ncnc2c1ncn2[C@@H]1O[C@H](CNC(=O)[C@@H](N)Cc2ccc(C(=O)c3ccccc3)cc2)[C@@H](O)[C@H]1O	i	/	/	1.2
CCCc1nc(SCC(=O)Nc2cc(C)on2)c2ccccc2n1	i	-2.4	-0.2	-5.7
C=CCSC(=C(C#N)C#N)c1cc2c([nH]1)CCCC2	+	0.7	2.8	12.3
COc1ccccc1CN1C(=O)CN(C2CCCC2)C(=O)C1c1ccc(F)cc1 (stereo not given)	+	1.7	-4.5	-9.1
Cc1ccc2[nH]c(C(=O)NN=C3CCCCC3)c(-c3ccccc3)c2c1	+	1.4	5.0	0.2
CCOC(=O)c1c(NC(=O)COc2cccc3c2CCN(C)C3=O)sc2c1CCC2	+	3.6	-26.2	6.7
